Results filed as inconclusive are left out. Entries that show only a call come without a potency. Values without a mark were called inactive. Activity calls are given as the source filed them. The call rests on the fitted dose curve; in most records, active means well fitted cell-killing curve with a large enough effect in the repeat runs; inconclusive means weak or mixed curves, or effect the other way; inactive means flat fitted curve, though single readings scatter.
Potency means the concentration at half of the fitted maximal effect.

The experiment in a line: qHTS assay to identify small molecule agonists of the sonic hedgehog signaling (Shh) pathway - cell viability counter screen (AID 1259366). Further: nearly all actives have a fitted effect of over 50% in size. Conditions: NIH/3T3 Gli1-Luc viability, CellTiter-Fluor, 24 h; series mostly up to 92.4 µM. From the text: National Center for Advancing Translational Sciences [NCATS]
NIH Chemical Genomics Center [NCGC]
U.S. Environmental Protection Agency [EPA]
National Institutes of Environmental Health Sciences [NIEHS]
National Toxicology Program [NTP]
U.S. Food and Drug Administration [FDA]
The sonic hedgehog (Shh) pathway is essential for normal embryonic development. Dysregulation of the Shh pathway can cause severe developmental defects in organs. Therefore chemicals that interfere with the pathway are potential developmental toxicants. A cell line designated 3T3Gli1-Luc (DMB/OARSA/CFSAN/FDA, Laurel, MD), a NIH/3T3 derived clone containing stably integrated Gli1-Luc reporter is used to detect chemical interference of the Shh pathway, by changes in the expression of the firefly Luc gene under the control of the Gli1 transcriptional response element. This cell line was used to screen Tox21 libraries for identifying and prioritizing the potential developmental toxicants that interfere Shh pathway. The cytotoxicity of the compounds was tested in parallel by measuring the cell viability using CellTiter-Fluor assay system (Promega, Madison, WI) in the same wells.
Tox21 Assay Protocol Summary:
3T3 Gli1-Luc cells were dispensed at 2,000 per well in 5uL of culture medium into white solid bottom 1536-well plates (Greiner Bio-One, Monroe, NC) using a Multidrop Combi (Thermo Scientific, Waltham, MA) dispenser. The assay plates were incubated at 37 C and 5% CO2 for 4hr, and then 23nL of compounds dissolved in DMSO and positive control were transferred using a Pintool station (Wako, San Diego, CA). The assay plates were incubated at 37C and 5% CO2 for 24hr. For viability read, after 23hr of compound treatment, 1uL of CellTiter-Fluor reagent (Promega Corporation, Madison, WI) was added to each well of the assay plates using Flying Reagent Dispenser (FRD, Aurora Discovery, San Diego, CA) and incubated the assay plates at 37C for 1hr. The fluorescence signal was quantified using a ViewLux plate reader (Perkin Elmer, Shelton, CT).
(Quantitative high-throughput screening tests each substance at several concentrations.)
Turning to `O=C(CS)OCCOC(=O)CS`, the Potency result is “inactive”.
Take `CCCCCCCCCCCCCCCCBr`: the viability change, negative = cytotoxic is -1.13% [at 19 µM].
With `Nc1c(I)cc(I)c(C(=O)N(CCC(=O)O)c2ccccc2)c1I`, the Potency entry was “inactive”.
The same measure, in the same setting: to `Cc1ccccc1N1C(=O)c2cc(S(N)(=O)=O)c(Cl)cc2NC1C` (stereo not given) belongs “inactive”.
As to `CCCCOC(=O)CCS`, the Potency result is “inactive”.
Same read-out and setting: to `N#C/C(=C1/SC[C@@H](c2ccc(Cl)cc2Cl)S1)n1ccnc1` belongs “inactive”; to `Cc1cc(S(=O)(=O)O)ccc1N=Nc1c(O)ccc2ccccc12`, 27.3 µM (active); to `C[C@@H]1C[C@H]2[C@@H]3CCC4=CC(=O)C=C[C@]4(C)[C@@]3(F)[C@@H](O)C[C@]2(C)[C@H]1C(=O)CO`, “inactive”.
The same measure, in the same setting: to `C[C@@H]1C[C@H]2[C@@H]3CCC4=CC(=O)C=C[C@]4(C)[C@@]3(F)[C@@H](O)C[C@]2(C)[C@@]1(O)C(=O)CO` belongs “inactive”; to `O=C1OCCN1/N=C/c1ccc([N+](=O)[O-])o1`, “inactive”.
Take `CN1CCCN=C1/C=C/c1cccs1`: the Potency result is “inactive”.
Turning to `CC(Cl)C(Cl)Cl` (stereo not given), the Potency result is “inactive”.
In the case of `CCCCC(=O)O[C@]1(C(=O)CO)[C@@H](C)C[C@H]2[C@@H]3CCC4=CC(=O)C=C[C@]4(C)[C@@]3(F)[C@@H](O)C[C@@]21C`, the Potency result was “inactive”.
On the same count and under the same terms, to `CC(=O)CC(c1ccc([N+](=O)[O-])cc1)c1c(O)c2ccccc2oc1=O` (stereo not given) belongs “inactive”; to `CC(C)c1nnc2ccc(-c3ocnc3-c3cc(F)ccc3F)cn12`, “inactive”; to `C/C(=N/NC(=O)c1ccncc1)C(=O)O`, “inactive”.
Regarding `CC(=O)[C@H]1CC[C@H]2[C@@H]3C[C@H](C)C4=CC(=O)CC[C@]4(C)[C@H]3[C@@H](O)C[C@]12C`, the Potency result was “inactive”.
Same read-out and setting: to `CCc1nn(CCCN2CCN(c3cccc(Cl)c3)CC2)c(=O)n1CCOc1ccccc1` belongs “inactive”; to `CCC(C(=O)OCCOCCN(CC)CC)c1ccccc1` (stereo not given), “inactive”.
Same read-out and setting: to `Cc1ccnc2ccccc12` belongs “inactive”.
On to `[O]=[Bi]`, for which the viability change, negative = cytotoxic is 11.3% [at 8.39 µM].
For the compound `ON(Cc1ccccc1)Cc1ccccc1`, the Potency result was “inactive”.
The same measure, in the same setting: to `CCCCN(CCCC)CCCOC(=O)c1ccc(N)cc1` belongs “inactive”; to `CC(=O)Nc1ccc(N)cc1`, “inactive”.
Same read-out and setting: to `N#C/C(=C1\SCC(c2ccccc2Cl)S1)n1ccnc1` (stereo not given) belongs “inactive”.
On the same count and under the same terms, to `CC(N)CN` (stereo not given) belongs “inactive”; to `COc1ccccc1N=Nc1c(S(=O)(=O)O)cc2cc(S(=O)(=O)O)cc(NC(C)=O)c2c1O`, 25.7 µM (active).
Take `CNC(=O)N(c1ccccc1)c1ccccc1`: the Potency entry is “inactive”.
On the same count and under the same terms, to `CCOc1cc(N)c(Cl)cc1C(=O)NCC1CN(Cc2ccc(F)cc2)CCO1` (stereo not given) belongs “inactive”; to `CCC1(C)CC(=O)NC1=O` (stereo not given), “inactive”; to `OC/C(Br)=C(\Br)CO`, “inactive”.
Turning to `OC(CCCN1CCCCC1)(c1ccccc1)c1ccccc1`, the Potency entry was “inactive”.
`CC1=NN(c2ccc(C(=O)O)cc2)C(=O)C1`: the Potency result was “inactive”.
The same measure, in the same setting: to `Cc1cc2nc3ccc(=[N+](C)C)cc-3sc2cc1N` belongs 9.44 µM (active); to `Nc1nc(Cl)nc2c1ncn2[C@@H]1O[C@H](CO)[C@@H](O)[C@@H]1F`, “inactive”; to `c1cnc2c(n1)CCCC2`, “inactive”.
Still for that read-out and setting: to `CCCCC(CC)CNCC(CC)CCCC` (stereo not given) belongs “inactive”.
On the same count and under the same terms, to `C=CC(C)(O)CCCC(C)CCCC(C)CCCC(C)C` (stereo not given) belongs “inactive”.
For `C=CCCCCCCCCCCCCCCCC`, the viability change, negative = cytotoxic is 4.48% [at 8.39 µM].
For `CCCOCCOCCO`, the Potency entry was “inactive”.

The values above are taken from PubChem BioAssay (Tox21).
